This passage reports composite z-score and z-score results from PubChem BioAssay.

Each structure is given as a SMILES string. Active and inactive are the calls of the source.

Experiment [1] can be described thus: small molecules captured by biotinylated probe aFSTL3 – biochemical, small-molecule microarray, fluorescence 635/667, stem cell growth factor project, primary screen (AID 1064).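 Also: measures binding of the biotinylated anti-FSTL3 antibody to printed compounds.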 The note with it: higher = more signal.
Experiment [2] can be described thus: binders from COS7 lysate, DM2A8 probe, primary screen, torsin A project, cell lysate, small-molecule microarray, fluorescence 635/667 (AID 1065). To be noted: higher = more signal, COS7 lysate expressing mutant human TOR1A.
A short description of experiment [3]: small molecules captured by biotinylated probe aFGF2 – biochemical, small-molecule microarray, fluorescence 635/667, stem cell growth factor project, primary screen (AID 1067).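 Also: measures binding of biotinylated aFGF2 protein to printed compounds on slides; z-score merges feature fluorescence and signal-to-noise across triplicate slides.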 The note with it: higher = more signal.
Experiment [4] in a line: small molecules captured by biotinylated probe aFGF10 – biochemical, small-molecule microarray, fluorescence 635/667, stem cell growth factor project, primary screen (AID 1071).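 Also: score merges 667 nm spot intensity and signal to noise from triplicate slides.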 The note with it: higher = more signal.
In experiment [5] the target is Neurogenic locus notch homolog protein 2 (Homo sapiens) (UniProt Q04721). Briefly: small molecules binding Notch2 protein – biochemical, small-molecule microarray, 635 nm fluorescence, stem cell growth factors, primary screen (AID 1073). To be noted: higher = more signal.
Experiment [6] has as its target Pro-neuregulin-1, membrane-bound isoform (Homo sapiens) (UniProt Q02297). Briefly: small molecules binding neuregulin-1 protein – biochemical, small-molecule microarray, fluorescence 635/667, psychiatric disease protein project, primary screen (AID 1075).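 Also: score combines 667 nm spot fluorescence with signal to noise.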 To be noted: NRG1 binding, 635 nm fluorescence, higher = more signal.
For experiment [7], the system named is Neuregulin-1 EGF-like domain. Briefly: small molecules binding NRG1 EGF domain – biochemical, small-molecule microarray, 635 nm fluorescence, primary screen (AID 1081).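 Also: binding of the protein to compounds printed on small-molecule microarray slides.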 To be noted: higher = more signal.
A short description of experiment [8]: FRG1 expression reporter modulators in myotubes – cell-based, C2C12 myotubes, firefly/Renilla luciferase, luminescence, FRG1 inhibition for FSHD, primary screen (AID 1084). The note with it: FRG1 promoter luciferase, higher = more signal, called active from +8 up or from −8 down.
Experiment [9] in a line: small molecules captured by biotinylated probe aFST – biochemical, small-molecule microarray, fluorescence 635/667, stem cell growth factor project, primary screen (AID 1086).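 Also: score merges 667 nm fluorescence with signal-to-noise of each printed compound spot.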 The note with it: higher = more signal.
A short description of experiment [10]: binders of probe aHhip on microarray, primary screen, stem cell growth factor project, biochemical, small-molecule microarray, fluorescence 635/667 (AID 1087).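 Also: score merges spot fluorescence at 667nm with spot signal to noise ratio.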 To be noted: higher = more signal.
Experiment [11] concerns PRMT1 (protein arginine N-methyltransferase 1). Briefly: small molecules binding arginine methyltransferase PRMT1 – biochemical, small-molecule microarray, 635 nm fluorescence, primary screen (AID 1088).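 Also: binding of Prmt1 protein to compounds spotted on small-molecule microarray slides.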 To be noted: higher = more signal.
Experiment [12] in a line: growth effects on S. cerevisiae YJM789 – YJM789 clinical isolate, OD600, 24 h, basal, primary screen (AID 1089).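 Also: growth of clinical yeast isolate S. cerevisiae YJM 789 seeded 1000 cells per well; test concentration not given here.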 The note with it: higher = more signal, called active from +8 up or from −8 down.
Experiment [13] can be described thus: S. pombe growth modifiers, basal conditions – strain 972, OD600, 24 h, no modulator, primary screen (AID 1090).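 Also: basal condition with compound alone and no growth modifier present; test concentration not given here.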 To be noted: S. pombe 972 growth, higher = more signal, called active from +8 up or from −8 down.
A short description of experiment [14]: budding yeast growth modifiers under rapamycin – strain BY4716, OD600, 96 h, primary screen (AID 1091). Also: test concentration not given here. The note with it: S. cerevisiae BY4716 + rapamycin, higher = more signal, called active from +8 up or from −8 down.
The target of experiment [15] is Torsin-1A-interacting protein 2 (Homo sapiens) (UniProt Q8NFQ8). Briefly: small molecules binding lysate-expressed LULL1 – cell lysate, human LULL1 lysate, 635/667 nm fluorescence, primary screen (AID 1092).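 Also: probe is lysate of COS7 cells overexpressing human LULL1; score merges per-feature 667 nm fluorescence with signal-to-noise.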 The note with it: small-molecule microarray, hLULL1 lysate binding, 635 nm fluorescence; higher = more signal.
Experiment [16] can be described thus: optical density change of DRC41 E. coli – strain DRC41, OD650, 24 h, E. coli filamentation project, primary screen (AID 1093).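 Also: MC1000 strain lacking acrAB efflux and sulA so SOS filamentation is blocked; test concentration not given here.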 To be noted: E. coli DRC41 growth, higher = more signal, called active from +8 up or from −8 down.
A short description of experiment [17]: probe aLefty2 binding to arrayed compounds – biochemical, biotinylated probe, 635/667 nm fluorescence, primary screen (AID 1094).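 Also: score merges spot fluorescence near 667 nm with spot signal-to-noise ratio.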 To be noted: small-molecule microarray, higher = more signal.
Experiment [18] deals with Noggin (protein binding on small-molecule microarray). Briefly: small molecules binding Noggin protein – biochemical, 635/667 nm fluorescence, primary screen (AID 1095).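 Also: score merges 667 nm feature fluorescence with signal to noise over triplicate slides.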 To be noted: 635 nm fluorescence, higher = more signal.
In experiment [19] the target is Neurogenic locus notch homolog protein 3 (Homo sapiens) (UniProt Q9UM47). Briefly: small molecules binding NOTCH3 protein – biochemical, 635/667 nm fluorescence, primary screen (AID 1096). To be noted: small-molecule microarray, 635 nm fluorescence, higher = more signal.
The nature of experiment [20]: probe aEGFR binding to arrayed compounds – biochemical, biotinylated probe, 635/667 nm fluorescence, primary screen (AID 1097).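 Also: probe is a biotinylated anti-EGFR antibody binding compounds printed on slides; score combines fluorescence near 667 nm and signal to noise of each spot.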 To be noted: small-molecule microarray, higher = more signal.

Neurogenic locus notch homolog protein 3 (Homo sapiens), sequence (Q9UM47 whole entry, looked up): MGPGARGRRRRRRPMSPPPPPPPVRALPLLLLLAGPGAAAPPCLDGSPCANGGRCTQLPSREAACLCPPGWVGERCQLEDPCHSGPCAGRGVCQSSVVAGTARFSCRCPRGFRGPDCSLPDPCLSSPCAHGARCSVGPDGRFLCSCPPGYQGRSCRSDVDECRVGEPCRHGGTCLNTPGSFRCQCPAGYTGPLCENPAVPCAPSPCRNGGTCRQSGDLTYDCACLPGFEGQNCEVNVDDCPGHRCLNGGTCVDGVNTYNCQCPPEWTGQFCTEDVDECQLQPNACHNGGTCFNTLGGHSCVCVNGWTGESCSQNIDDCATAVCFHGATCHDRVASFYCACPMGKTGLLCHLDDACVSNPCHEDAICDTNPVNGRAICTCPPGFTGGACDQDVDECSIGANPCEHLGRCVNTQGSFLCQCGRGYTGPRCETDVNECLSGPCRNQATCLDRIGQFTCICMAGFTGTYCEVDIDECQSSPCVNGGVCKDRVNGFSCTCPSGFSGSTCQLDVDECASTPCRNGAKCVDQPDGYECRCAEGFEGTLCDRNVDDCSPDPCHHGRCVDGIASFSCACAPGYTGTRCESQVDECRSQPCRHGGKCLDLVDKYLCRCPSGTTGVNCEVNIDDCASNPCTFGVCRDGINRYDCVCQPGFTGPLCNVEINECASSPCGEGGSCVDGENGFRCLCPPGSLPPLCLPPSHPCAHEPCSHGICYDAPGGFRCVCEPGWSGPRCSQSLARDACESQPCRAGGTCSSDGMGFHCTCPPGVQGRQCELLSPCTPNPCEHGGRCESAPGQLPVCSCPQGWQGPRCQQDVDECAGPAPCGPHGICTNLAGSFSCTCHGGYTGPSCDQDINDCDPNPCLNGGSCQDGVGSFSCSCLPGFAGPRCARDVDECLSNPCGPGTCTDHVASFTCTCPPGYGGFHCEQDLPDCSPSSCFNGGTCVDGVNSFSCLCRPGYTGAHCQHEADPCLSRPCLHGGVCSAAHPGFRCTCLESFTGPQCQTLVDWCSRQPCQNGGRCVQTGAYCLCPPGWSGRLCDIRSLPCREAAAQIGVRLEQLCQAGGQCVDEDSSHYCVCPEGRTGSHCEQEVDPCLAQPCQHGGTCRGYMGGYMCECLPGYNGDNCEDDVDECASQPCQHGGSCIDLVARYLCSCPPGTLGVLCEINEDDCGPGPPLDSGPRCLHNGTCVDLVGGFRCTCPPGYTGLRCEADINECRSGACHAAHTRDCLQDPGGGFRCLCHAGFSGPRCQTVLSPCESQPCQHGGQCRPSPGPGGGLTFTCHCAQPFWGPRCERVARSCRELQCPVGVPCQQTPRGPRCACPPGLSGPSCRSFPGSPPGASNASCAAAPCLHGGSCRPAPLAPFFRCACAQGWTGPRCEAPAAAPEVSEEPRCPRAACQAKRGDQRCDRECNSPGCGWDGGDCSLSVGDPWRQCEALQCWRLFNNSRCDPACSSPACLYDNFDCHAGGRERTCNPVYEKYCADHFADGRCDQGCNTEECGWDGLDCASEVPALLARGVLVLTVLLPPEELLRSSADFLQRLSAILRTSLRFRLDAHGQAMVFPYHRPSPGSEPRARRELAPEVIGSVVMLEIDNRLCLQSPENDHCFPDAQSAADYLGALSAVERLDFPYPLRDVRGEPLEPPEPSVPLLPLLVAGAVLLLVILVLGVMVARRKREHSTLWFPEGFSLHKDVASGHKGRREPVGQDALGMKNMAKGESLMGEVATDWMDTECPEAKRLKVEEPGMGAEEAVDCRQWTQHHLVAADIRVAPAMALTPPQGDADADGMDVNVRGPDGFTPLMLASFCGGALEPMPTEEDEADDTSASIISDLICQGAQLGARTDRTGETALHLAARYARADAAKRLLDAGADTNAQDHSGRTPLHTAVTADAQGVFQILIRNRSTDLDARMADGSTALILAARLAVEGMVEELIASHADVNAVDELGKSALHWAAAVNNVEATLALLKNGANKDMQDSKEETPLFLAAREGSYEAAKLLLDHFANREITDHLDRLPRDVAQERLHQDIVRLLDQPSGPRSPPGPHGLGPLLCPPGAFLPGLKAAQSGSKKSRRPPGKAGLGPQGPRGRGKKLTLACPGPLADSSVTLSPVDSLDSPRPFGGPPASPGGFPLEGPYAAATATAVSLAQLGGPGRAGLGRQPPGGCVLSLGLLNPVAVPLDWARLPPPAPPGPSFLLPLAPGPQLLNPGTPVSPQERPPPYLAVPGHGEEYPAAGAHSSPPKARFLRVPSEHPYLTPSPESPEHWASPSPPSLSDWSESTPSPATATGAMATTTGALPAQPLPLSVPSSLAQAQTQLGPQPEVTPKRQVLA
Torsin-1A-interacting protein 2 (Homo sapiens), sequence (Q8NFQ8 whole entry, looked up): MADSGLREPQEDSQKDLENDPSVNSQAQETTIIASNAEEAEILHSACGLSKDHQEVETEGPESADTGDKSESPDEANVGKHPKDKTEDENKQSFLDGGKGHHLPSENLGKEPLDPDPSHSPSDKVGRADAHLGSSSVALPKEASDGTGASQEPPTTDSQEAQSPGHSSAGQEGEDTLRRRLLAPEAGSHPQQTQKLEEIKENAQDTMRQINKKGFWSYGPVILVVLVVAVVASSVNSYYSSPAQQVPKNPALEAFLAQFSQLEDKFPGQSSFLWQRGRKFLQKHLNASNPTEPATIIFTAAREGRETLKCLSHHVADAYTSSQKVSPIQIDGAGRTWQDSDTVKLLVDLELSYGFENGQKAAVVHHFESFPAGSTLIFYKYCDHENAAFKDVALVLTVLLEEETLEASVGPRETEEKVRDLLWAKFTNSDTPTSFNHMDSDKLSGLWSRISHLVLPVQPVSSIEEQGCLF
Pro-neuregulin-1, membrane-bound isoform (Homo sapiens), sequence (Q02297 whole entry, looked up, the tested form may be a part, canonical isoform): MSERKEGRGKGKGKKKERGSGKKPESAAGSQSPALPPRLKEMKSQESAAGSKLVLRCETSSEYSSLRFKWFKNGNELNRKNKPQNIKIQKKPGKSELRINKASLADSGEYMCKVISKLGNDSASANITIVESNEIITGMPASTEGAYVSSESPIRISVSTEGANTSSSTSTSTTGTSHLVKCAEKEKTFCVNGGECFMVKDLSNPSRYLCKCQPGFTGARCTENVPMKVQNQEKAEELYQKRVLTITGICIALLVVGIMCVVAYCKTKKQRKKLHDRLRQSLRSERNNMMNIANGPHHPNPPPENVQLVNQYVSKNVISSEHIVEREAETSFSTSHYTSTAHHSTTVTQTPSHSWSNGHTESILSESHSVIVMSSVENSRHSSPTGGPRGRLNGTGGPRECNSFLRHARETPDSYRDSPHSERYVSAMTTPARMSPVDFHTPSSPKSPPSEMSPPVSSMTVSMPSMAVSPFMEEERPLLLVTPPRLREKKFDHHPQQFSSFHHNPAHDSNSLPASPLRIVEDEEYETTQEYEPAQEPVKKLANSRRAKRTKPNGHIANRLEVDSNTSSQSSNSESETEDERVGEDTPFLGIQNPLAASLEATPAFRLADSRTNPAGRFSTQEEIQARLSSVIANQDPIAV

As for `C/C=C/[C@H](CCn1cc([C@H](O)c2ccccc2)nn1)[Si](C)(C)c1ccc(OC)cc1`, the composite z-score in [1] is 1.18; in experiment [2] it was -0.153; in experiment [3] it was -0.234; in experiment [4], -0.071; in experiment [5], -1.51; in experiment [6], 0.0287. Also, the composite z-score in experiment [7] is -0.0288; in experiment [9], -1.04; in experiment [10], -0.374; in experiment [11], -0.144; in experiment [15], 0.0061; in experiment [17] it was -0.139. For the same compound, the composite z-score is -0.953 in [18], -0.999 in [19] and -0.375 in experiment [20]. In addition, the z-score was -0.488 (inactive) in experiment [8]; -0.298 (inactive) in [12]; -1.05 (inactive) in experiment [13]; -0.229 (inactive) in [14]; 0.0004 (inactive) in [16].

Regarding `CC[C@@H]1C=C(C(=O)O)[C@H](c2ccc(C(C)C)cc2)N1S(=O)(=O)c1ccc(C)cc1`, the composite z-score in [1] came to 0.341; in experiment [2] it was 1.41; in [3], 0.412; in experiment [4], 1.12; in experiment [5], 1.75; in experiment [6] it was 1.91. The composite z-score in [7] amounted to 0.908; in experiment [9] it was 1.64; in experiment [10], 0.0401; in experiment [11] it was 1.53; in [15], 3.03; in [17], 0.678. The composite z-score in [18] is -0.0177; in [19], 1.03; in [20] it was 0.516. Moreover, the z-score in experiment [8] is -2.32 (inactive); in experiment [12], -0.921 (inactive); in experiment [13], 0.242 (inactive); in experiment [14], -1.07 (inactive); in [16], -0.29 (inactive).

Turning to `COc1ccc([Si](C)(C)[C@H]2[C@H](CCO)O[C@@]3(C(=O)N(Cc4ccccc4)c4ccc(N5C(=O)COc6ccccc65)cc43)[C@@H]2C)cc1`, the composite z-score in experiment [1] is 0.253; in experiment [2] it was -0.113; in experiment [3], -0.0692; in experiment [4], 0.264; in experiment [5], 0.167; in [6], 1.06. In addition, the composite z-score is 0.487 in experiment [7]; 0.0228 in [9]; 0.357 in experiment [10]; -0.171 in [11]; 1.14 in experiment [15]; 0.0365 in [17]. For the same compound, the composite z-score in [18] is 0.177; in [19], 0.246; in experiment [20] it was -0.126. Besides, the z-score in experiment [8] was -1.69 (inactive); in experiment [12], 0.773 (inactive); in experiment [13], -0.494 (inactive); in experiment [14], 5.54 (inactive); in experiment [16] it was 1.45 (inactive).

Consider `C=CCOC(=O)[C@H]1[C@@H]2C(=O)O[C@@H](c3ccccc3)[C@@H](c3ccccc3)N2[C@@H](c2ccc(OCCOC(=O)[C@@H]3C[C@@H]4C(=O)NCC(=O)N4[C@@H]3c3ccc(O)cc3)cc2)[C@]12C(=O)Nc1ccc(I)cc12`, for which the composite z-score in [1] is -0.321; in experiment [2], 0.335; in experiment [3], 0.0364; in [4], 0.438; in experiment [5], 0.93; in [6], 1.17. In addition, the composite z-score in experiment [7] is 1.27; in experiment [9], 0.317; in experiment [10] it was 0.107; in [11], 1.55; in [15], 2.57; in experiment [17] it was -0.205. The composite z-score in experiment [18] was 1.64; in [19] it was 1.11; in [20], -0.0788. Moreover, the z-score in experiment [8] is -0.0667 (inactive); in experiment [12], 0.591 (inactive); in experiment [13], 0.0218 (inactive); in experiment [14] it was 2.48 (inactive); in experiment [16], -0.375 (inactive).

As for `COc1ccc(C#Cc2ccc3c(c2)[C@]2(C(=O)N3)[C@H](c3ccc(OCCO)cc3)N3[C@H](c4ccccc4)[C@H](c4ccccc4)OC(=O)[C@H]3[C@@H]2C(=O)Nc2nc3ccccc3s2)cc1`, the composite z-score in [1] is 0.244; in experiment [2] it was 0.664; in experiment [3] it was -0.0167; in experiment [4] it was 0.71; in experiment [5], 1.07; in experiment [6], 2.24. In addition, the composite z-score in [7] is 1.13; in experiment [9] it was 0.667; in [10], -0.181; in [11] it was 1.54; in experiment [15] it was 3.02; in experiment [17] it was 0.135. In addition, the composite z-score in [18] turned out to be 0.57; in [19] it was 1.12; in experiment [20], 0.238. Besides, the z-score in experiment [8] was 3.55 (inactive); in experiment [12], 2 (inactive); in experiment [13], 0.831 (inactive); in [14] it was 1.44 (inactive); in experiment [16], 2.4 (inactive).
